From PubChem BioAssay AID652025 (National Center for Advancing Translational Sciences (NCATS), 2013)
Among all 360,000 compounds or so, about 240 (0.067%) were called active. The sample holds actives, similar compounds and a random draw of the others, so the mix is not that of the screen. Unmarked numbers belong to inactive results. Cut-off read from the data, not from the text of the source: active = activation above about 50%; inconclusive = mostly about 30% to 49%; inactive = weaker than that.

Test: qHTS of IL-2 Activators; note: 0% is about no effect
Settings: IL-2 activation reporter assay, cell-based qHTS; stronger effect = higher value; in transgenic mouse T cells; stimulated with anti-CD3/CD4/CD28 beads
Text: The adaptive immune response against any infectious agent begins with the activation of an antigen specific T cell. This relatively rare and inert ("naive") T cell undergoes a massive proliferative expansion and differentiation process to generate sufficient number of potent pathogen-specific effector T cells. The effector T cells fight the infection by making cytokines and helping other cells to become fully armed as well. If any naive T cell has antigen receptors (TCRs) that can be activated by self peptides, then a variety of regulatory mechanisms kick in to prevent this cell from performing to its full potential. These processes collectively constitute the phenomenon of immunological tolerance and their failure leads to autoimmunity. One arm of tolerance involves generation of biochemical negative feedback downstream of the TCR (tuning). This is especially relevant to self antigens present in the body over long periods of time (chronic), which form the bulk of our proteome. The negative feedback serves to tune the TCR signaling, such that the ambient antigenic stimulation is nullified intracellularly. Unfortunately, this critical machinery serves as a target for chronic viral, bacterial and parasitic infections (as well as tumors), which can evade a robust immune response, simply by allowing T cells to tune down their signaling to pathogen or malignancy derived antigens. As such, disrupting the tuning in such cases would allow the tolerant T cell to function again and deliver a robust effector response.
If a therapeutic can restore responsiveness to the tuned down T cell, even for a short time, they could combat the pathogen without any additional immunization. To that end, we have developed a sensitive HTS T cell based assay based on IL-2. This assay will be screened against the Molecular Libraries Small Molecule Repository (MLSMR) to find small molecules that could elicit this response.
NIH Chemical Genomics Center [NCGC]
NIH Molecular Libraries Probe Centers Network [MLPCN]
Assay Submitter (PI): Ron Schwartz, NIAID
4 microL (750 cells/well) of unstimulated transgenic mouse T cells (columns 1-3,5-48) are dispensed into Aurora LoBase, black clear-bottom 1536-well assay plates; column 4 receives an identical concentration of transgenic memory T cells as a non-tolerant control. Compounds are then transferred via Kalypsys pin tool equipped with 1536-pin array (10 nL slotted pins, V&P Scientific, San Diego, CA). Following addition of compound and a 60 minute incubation, 1 microL of bead stimulation solution ((0.04 micron Fluospheres (Life technologies, CA) coated with 10ug/ml each anti-CD3 and anti-CD4 (clones 2C11 and GK1.5, BD Biosciences, CA) and mixed with 1ug/ml anti-CD28 (clone PV-1, BD biosciences, CA)). columns 2-48) is added to stimulate the IL-2 response pathway; media is instead added to column 1 as an unstimulated control, while PMA/ionomycin (Sigma Aldrich, MO) is added to column 3 as a control for IL-2 tolerance bypass. The plates are then incubated at 37 degrees C for 18 hours. EGFP and DsRed signal are then detected using an Acumen eX3 Explorer fluorescent plate cytometer. All cells are dispensed in cell media containing EHAA (Quality Biologicals, MD), RPMI (Quality Biologicals, MD), Glutamine (Life Technologies, CA), Penicillin/Streptomycin (Quality Biologicals, MD), 2-ME (Sigma Aldrich, MO) and 10% FBS (Gemini Bioproducts, CA) .
`COc1ccc(CCC(=O)N2CCN(S(=O)(=O)c3ccc(OC)cc3)CC2)cc1` gave an activation of 0.152%. `Cc1c2cn[nH]c(=O)c2c(C)n1Cc1ccc(F)cc1` showed an activation of -0.791%. For `Cc1c(C(=O)OCC(=O)N2CCCC2=O)oc2ccccc12`, the activation was -1.29%. Work on `CN1CCN(C2Cc3ccc(Cl)cc3Sc3ccc(F)cc32)CC1` (stereo not given) yielded an activation of -2.1%. Work on `Cc1cc(C)c2c(-n3cccc3)c(C(=O)NNS(=O)(=O)c3ccc(F)cc3)sc2n1` yielded an activation of 0.79%. For `C[C@H]1COc2cc(N3CCSCC3)ccc2S(=O)(=O)N1`, the activation was 0.723%. In the case of `Cc1c(NC(=O)CSCc2ccccc2)cccc1C(=O)O`, the activation is reported as 3.04%. `Cc1ccccc1N1C(=O)C(Oc2ccc(Cl)cc2)C1CNCC1CCCO1` (stereo not given) showed an activation of 0.756%. Compound `O=C(O)C1C2C=CC(C2)C1C(=O)N1CCN(CCO)CC1` (stereo not given) has an activation of -0.292%. `CC1=NN(C(C)C)C(=O)C1` showed an activation of -0.959%. `COc1cccc(N2CCN(CC(=O)Nc3ccnn3C3CCCC3)CC2)c1` gave an activation of 0.356%. `COc1ccc(/C=C/CN2CCN(Cc3ccc(C)cc3)C(CCO)C2)cc1` (stereo not given) gave an activation of 0.996%. `Cn1cccc1C1(C(F)(F)F)NCCNC1=O` (stereo not given) gave an activation of -1.5%. `CCN(CC(=O)NCCCN1CCOCC1)S(=O)(=O)c1cc(Cl)ccc1Cl` showed an activation of -0.326%. For `CC(C)(C)NC(=O)CN1CCC(NC(=O)C23CC4CC(CC(C4)C2)C3)CC1`, the activation was -0.682%. For `COc1ccc(CCc2nnc(CCC(=O)NCc3cnn(-c4ccccc4C)c3)o2)cc1`, the activation was -0.0481%. `CC(=O)NC12CC3CC(C1)CC(C(=O)N1CCN(C(=O)c4ccco4)CC1)(C3)C2` gave an activation of 2.63%. For `CC1(Oc2ccc(Cl)cc2)CCN(Cc2csc3ccccc23)C1` (stereo not given), the activation was 0.192%. `Cc1cc(Br)ccc1SCC(=O)OCC(=O)NCc1ccc2c(c1)OCO2` gave an activation of -3.89%. In the case of `CCOc1ccc(-n2c(SC(C)C(=O)OC)nc3c(c2=O)SCC3)cc1` (stereo not given), the activation is reported as -0.633%. `CCOC(=O)C1C(=O)OC2(CCCC2)C1C(=O)OCC` (stereo not given) showed an activation of -0.195%. Compound `CC(=O)CSc1nnc(CSc2ncccn2)n1C1CCCCC1` has an activation of 4.89%. `COc1ccc(N2CCN(C3CCCCC3NS(=O)(=O)c3ccccc3)CC2)cc1` (stereo not given) gave an activation of -5.42%. With `O=C(C[n+]1ccc2c(c1)nnn2-c1ccccc1)c1ccc(Cl)cc1` the activation was -1.14%. `Nc1ccc(N=Nc2ccccc2Cl)c(N)n1` showed an activation of 0.821%. `CCOC(=O)C1CCCN(S(=O)(=O)c2ccc3c(c2)C(C)(C)C(=O)N3C)C1` (stereo not given) showed an activation of -2.21%. `C=CCN1C2CCCC1CC(NC(=S)Nc1cccc(OC)c1)C2` (stereo not given) showed an activation of -0.0533%. For `CC1=C[C@H]2Cc3cc(C)cc(C)c3S(=O)(=O)[C@@H]2C=C1`, the activation was 0.251%. `O=C1CCC(Cc2ccccc2)N1` (stereo not given) gave an activation of -3.46%. In the case of `C=CCOC(=O)N1CCC2CC1c1cc(-c3ccc(OC)cc3)ccc12` (stereo not given), the activation is reported as -0.638%. Compound `CN(C)S(=O)(=O)c1ccc(N2CCCC2)c(C(=O)NCc2ccccc2)c1` has an activation of 0.204%. `O=C(CSc1ccsc1[N+](=O)[O-])N1CCCCC1` gave an activation of -0.638%. Compound `COc1ccc(CNC(=O)CN2C(=O)NC3(CCCc4sccc43)C2=O)cc1` (stereo not given) has an activation of 1.66%. With `Cc1cccc(N=Nc2c(O)[nH]c3ccc(F)cc23)c1` the activation was 137% (active). In the case of `CCCCN(C(=O)/C=C/c1ccco1)c1c(N)n(CC(C)C)c(=O)[nH]c1=O`, the activation is reported as 5.81%. `COC(=O)COc1cccc2c(=O)n(CC(=O)NCc3ccccc3)ccc12` showed an activation of -3.22%. Compound `O=C1C=CC(=O)N1c1ccc(N2CCCCC2)cc1` has an activation of -7.5%. In the case of `O=C(Oc1ccc(Br)cc1C(=S)N1CCOCC1)c1cccc([N+](=O)[O-])c1`, the activation is reported as 0.801%. Work on `CC(C)(C)C(=O)NNC(=O)c1ccc(Oc2cc(Cl)cc(Cl)c2)o1` yielded an activation of 0.282%. Compound `CC(C)OC(=O)Cn1nc(C(F)(F)F)c2c1CCCC2` has an activation of 0.525%. Work on `CCOc1ccc(C(=O)NC(C(=O)NCc2ccccn2)C(C)C)cc1` (stereo not given) yielded an activation of -4.42%. Compound `COC(C[C@@H](O)C[C@H](O)[C@H](C)OCc1ccccc1)OC` has an activation of 2.56%. Work on `COc1ccc(NC(=O)/C(N=Nc2cccc(S(=O)(=O)Nc3ccc(SC(F)F)cc3)c2)=C(\C)O)cc1` yielded an activation of 0.0635%. In the case of `CC(=O)NCCC(=O)Nc1nc(C)c(Cc2ccc3c(c2)OCO3)s1`, the activation is reported as -2.95%. `Cn1c2ccc(F)cc2c2nnc(NN)nc21` showed an activation of 0.485%.
